ID4 binder = binds human ID4 protein on microarray. 31,000 tested, 1.2% active. calls only. AID 624137. P47928. small molecule microarray, Flag-ID4 binding, fluorescence F/B; call rule not given here;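 also: a binder raises fluorescence above local background on the spot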
Target sequence (P47928 whole entry, looked up): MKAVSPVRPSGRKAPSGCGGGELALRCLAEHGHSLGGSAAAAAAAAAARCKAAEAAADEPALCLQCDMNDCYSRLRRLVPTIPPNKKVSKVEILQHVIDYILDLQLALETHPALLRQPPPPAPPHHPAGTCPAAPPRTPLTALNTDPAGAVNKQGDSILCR
An asterisk follows results filed as active; i = inactive; + = active, no number. The sample as a whole holds a higher share of hits than the screen did.

SMILES	ID4 binder
C[C@H](CO)N1C[C@H](C)[C@@H](CN(C)C)Oc2cc(-c3ccncc3)ccc2S1(=O)=O	i
O=C(CSc1ncc(-c2ccccc2)nn1)Nc1ccc(I)cc1	i
Cn1c(=O)[nH]c(=O)c2c1ncn2CCNCc1ccco1	+
COC(=O)c1c(NC(=S)Nc2ccn(C)n2)sc(C)c1-c1ccccc1	i
Cc1cc(C)c(S(=O)(=O)NC(CC(=O)O)c2ccccc2)cc1C (stereo not given)	i
Cn1c(SCC(=O)Nc2ccnc3ccccc23)nnc1-c1ccncc1	+
Cc1noc(C)c1NC(=O)N(C)C[C@@H]1OCCCC[C@H](C)Oc2ccc(NS(=O)(=O)c3cccs3)cc2C(=O)N([C@@H](C)CO)C[C@@H]1C	+
C[C@@H]1CN([C@H](C)CO)S(=O)(=O)c2ccc(-c3cccc(C(=O)N(C)C)c3)cc2O[C@H]1CN(C)C(=O)Nc1ccc(F)cc1	+
CNC[C@@H]1OCCCC[C@H](C)Oc2ccc(NC(=O)Nc3ccc4c(c3)OCO4)cc2C(=O)N([C@H](C)CO)C[C@@H]1C	i
Cc1sc2ncn(CC(=O)NCc3ccco3)c(=O)c2c1C	i
O=C(Nc1cccnc1)C1CC(c2c(F)cccc2Cl)=NO1 (stereo not given)	i
COc1ccccc1OCC(=O)Nc1cccc(-c2nc3ccccc3s2)c1	i
COc1ccc(Cl)cc1NC(=O)CSc1nc2ccccc2n1-c1ccccc1	i
COc1ccc(-n2c(SCC(=O)Nc3ccc(Cl)cc3C)nnc2-c2ccccc2F)cc1	i
Cc1c(Cl)ccc2c(C(=O)Nc3ccc(S(=O)(=O)N4CCOCC4)cc3)cc(-c3cccnc3)nc12	i
COc1ccc(NC(=O)CC2NC(=O)NC2=O)cc1 (stereo not given)	i
O=C(CN1C(=O)C2C3C=CC(C4CC34)C2C1=O)Nc1ccc(Oc2ccccc2)cc1 (stereo not given)	i
COc1ccc(CN(C)C[C@@H]2Oc3ccc(NC(=O)Nc4ccc5c(c4)OCO5)cc3CC(=O)N([C@@H](C)CO)C[C@H]2C)cc1	+
COc1cccc(NC(=O)N(C)C[C@H]2Oc3ncc(C#Cc4ccncc4)cc3C(=O)N([C@H](C)CO)C[C@H]2C)c1	i
CNC[C@@H]1Oc2ccc(NS(C)(=O)=O)cc2CC(=O)N([C@@H](C)CO)C[C@@H]1C	+
CNC[C@H]1Oc2ccc(NS(=O)(=O)c3cccs3)cc2CC(=O)N([C@H](C)CO)C[C@H]1C	i
C[C@H](CO)N1C[C@H](C)[C@H](CN(C)C)OCCCC[C@H](C)Oc2ccc(NC(=O)Nc3ccc4c(c3)OCO4)cc2C1=O	i
Cn1c(=O)c2c(ncn2CCCN)n(C)c1=O	i
C[C@@H]1CN([C@@H](C)CO)C(=O)c2cc(NC(=O)Nc3ccc4c(c3)OCO4)ccc2O[C@@H]1CN(C)Cc1ccc(C(F)(F)F)cc1	i
O=C(CSc1nc2ccccc2[nH]1)Nc1c(Cl)cccc1Cl	i
SMILES	ID4 binder
Cc1ccccc1-c1ccc2c(c1)O[C@H](CN(C)C)[C@H](C)CN([C@H](C)CO)S2(=O)=O	i
Cc1noc(C)c1NC(=O)N(C)C[C@@H]1Oc2ccc(NS(=O)(=O)c3cn(C)cn3)cc2C(=O)N([C@@H](C)CO)C[C@H]1C	i
CNC[C@H]1Oc2ccc(NC(=O)CCN3CCOCC3)cc2CC(=O)N([C@@H](C)CO)C[C@@H]1C	+
CC1CCc2c(sc3ncnc(SCC(=O)NC4CCCCC4)c23)C1 (stereo not given)	i
CSc1cccc(NC(=O)CSc2ncn(-c3ccccc3)n2)c1	i
C[C@@H]1CN([C@H](C)CO)C(=O)CCCn2cc(nn2)CO[C@H]1CN(C)C(=O)c1ccc(N2CCN(C)CC2)cc1	i
O=C(O)COc1ccc(NC(=O)c2ccc(NC(=O)c3ccco3)cc2)cc1	+
Cc1nc(SCC(=O)N(c2ccccc2)c2ccccc2)n[nH]1	i
O=c1oc2ccccc2cc1-c1csc(Cc2nc3c(s2)CCCC3)n1	i
Cc1ccc(NC(=O)c2[nH]c3c(c2C)C(=O)CC(c2ccc(C(C)(C)C)cc2)C3)cc1C (stereo not given)	i
Cc1ccc(C(=O)Nc2ccccc2C(=O)N2CCN(c3ccccc3)CC2)cc1S(=O)(=O)N1CCCCC1	i
C[C@H]1CN([C@@H](C)CO)C(=O)c2cc(-c3cccnc3)cnc2O[C@@H]1CN(C)C	+
Cc1cccc(OCC(O)CNC(C)(C)CO)c1C (stereo not given)	i
NCCCCCNC(=O)[C@H]1C[C@H]2C(=O)NCC(=O)N2[C@H]1c1cccc(OCCO)c1	i
C[C@@H]1CN([C@@H](C)CO)C(=O)CCCn2nncc2CO[C@@H]1CN(C)C(=O)Nc1ccccc1C(F)(F)F	i
O=C(CSc1nnc(-c2ccccc2O)n1-c1ccccc1)N1CCN(c2ccccc2)CC1	i
Cc1nnc(SCC(=O)c2c(C)[nH]c3ccccc23)s1	i
C[C@@H]1CN([C@@H](C)CO)C(=O)c2cc(NC(=O)Nc3ccc4c(c3)OCO4)ccc2O[C@H]1CN(C)C	i
CCOC(=O)c1c(NC(=O)c2ccccc2[N+](=O)[O-])sc2c1CCCCCC2	i
O=C(NCc1nc(-c2ccccc2)no1)c1ccc2ccccc2c1	i
CC(C)N(Cc1nc(-c2ccccc2)no1)C(=O)c1ccc([N+](=O)[O-])cc1	i
C[C@@H]1CCCCO[C@H](CN(C)Cc2ccncc2)[C@@H](C)CN([C@H](C)CO)C(=O)c2cc(NC(=O)Nc3ccccc3)ccc2O1	i
O=C(Cn1c(=O)oc2ccccc21)Nc1cccc(C(=O)O)c1	i
COc1cccc(S(=O)(=O)N(C)C[C@H]2Oc3ncc(-c4cccc(C(=O)N(C)C)c4)cc3C(=O)N([C@H](C)CO)C[C@@H]2C)c1	+
Cc1sc(NC(=O)c2cc3ccccc3oc2=O)c(C(=O)NCc2cccnc2)c1C	i
SMILES	ID4 binder
CN(c1ccccc1C(=O)Nc1ccccc1C(=O)N1CCOCC1)S(C)(=O)=O	i
COc1ccc(CCNC(=O)c2cc3cc(Br)cc(OC)c3oc2=O)cc1OC	i
Cc1ccc(S(=O)(=O)N(C)CC(=O)Nc2ccc(Br)cc2C)cc1	i
CNC[C@H]1Oc2ccc(NC(=O)c3ccncc3)cc2CC(=O)N([C@@H](C)CO)C[C@@H]1C	i
Cc1noc(C)c1NC(=O)N(C)C[C@H]1Oc2ccc(NS(=O)(=O)c3cccs3)cc2C(=O)N([C@@H](C)CO)C[C@@H]1C	i
COc1ccc(NC(=O)c2ccc(OC(C)C(=O)Nc3ccccc3C(F)(F)F)cc2)cc1Cl (stereo not given)	i
COc1cccc(C2C(C(=O)c3cc4ccccc4o3)C(=O)C(=O)N2c2nc(C)c(C)s2)c1OC (stereo not given)	i
O=C(CN1C(=O)c2ccccc2S1(=O)=O)Nc1cccc(O)c1	i
O=C(CSc1nnnn1-c1ccccc1)Nc1ccc(Cl)c(C(=O)O)c1	+
CC(=O)Nc1ccc(Br)cc1-c1nc2ccccc2[nH]c1=O	i
COc1ccc(S(=O)(=O)N(C)C[C@H]2Oc3ccc(NC(=O)CCCN(C)C)cc3C(=O)N([C@@H](C)CO)C[C@@H]2C)cc1	i
Cc1noc(C)c1NC(=O)N(C)C[C@@H]1OCCCC[C@@H](C)Oc2ccc(NS(=O)(=O)c3cccs3)cc2C(=O)N([C@@H](C)CO)C[C@H]1C	i
